Results as given in PubChem BioAssay AID624330 (Southern Research Specialized Biocontainment Screening …, 2012).
Among all 340,000 compounds or so, about 2,100 (0.62%) were called active.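 How the source made its calls: active means first-screen hits whose inhibition reached a set limit at any dose in the follow-up dose series; inconclusive means inhibition above the set first-screen limit but never retested; inactive means the rest.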 These entries were drawn from the full list. Results with a measured potency or affinity are listed apart.

Each compound was assayed against Rac GTPase-activating protein 1 (Homo sapiens) (UniProt Q9H0H5) (assay: MgcRacGAP GTPase-activating activity inhibitors, confirmation, biochemical, ADP Hunter fluorescence, primary and confirmatory (AID 624330;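 further: fluorescence reports GDP produced by GAP-driven GTP hydrolysis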)). Conditions: MgcRacGAP-stimulated Rac1 GTP hydrolysis, at 30 µM, active compounds read high, GST-tagged Rac1 F28L mutant substrate.
Sequence of Rac GTPase-activating protein 1 (Homo sapiens) (Q9H0H5 whole entry, looked up): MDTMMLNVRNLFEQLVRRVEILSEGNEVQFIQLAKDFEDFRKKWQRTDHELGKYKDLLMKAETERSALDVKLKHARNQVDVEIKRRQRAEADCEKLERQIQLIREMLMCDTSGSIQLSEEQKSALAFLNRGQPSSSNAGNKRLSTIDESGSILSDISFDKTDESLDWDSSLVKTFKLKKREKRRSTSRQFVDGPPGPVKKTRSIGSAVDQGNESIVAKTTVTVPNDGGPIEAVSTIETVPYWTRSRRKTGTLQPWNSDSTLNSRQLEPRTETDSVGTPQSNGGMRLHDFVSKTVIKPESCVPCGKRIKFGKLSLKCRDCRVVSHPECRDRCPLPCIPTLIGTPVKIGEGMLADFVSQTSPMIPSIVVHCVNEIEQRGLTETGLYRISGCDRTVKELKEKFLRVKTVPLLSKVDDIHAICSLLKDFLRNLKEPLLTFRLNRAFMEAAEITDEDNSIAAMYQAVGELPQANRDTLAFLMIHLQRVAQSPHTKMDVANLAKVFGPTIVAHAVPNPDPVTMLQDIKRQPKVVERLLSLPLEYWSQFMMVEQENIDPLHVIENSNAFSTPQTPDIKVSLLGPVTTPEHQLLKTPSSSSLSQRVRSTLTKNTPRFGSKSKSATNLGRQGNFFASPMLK

inhibition, inactive:
O=C(O)CCCN1C(=O)c2ccc(Oc3cccc([N+](=O)[O-])c3)cc2C1=O 1.11%
Cc1ccc(OCC(=O)NNC(=O)c2ccco2)c(C)c1 8.22%
O=C(O)[C@H](CSCc1ccccc1)NS(=O)(=O)c1ccc(F)cc1 9.02%
CCCCn1c(SCC(=O)c2ccccc2)nc2ccsc2c1=O 9.24%
CCCCn1c(SCC(=O)Nc2cc(C)[nH]n2)nc2ccsc2c1=O 9.99%
C=CCn1c(SCC(=O)Nc2cc(C)on2)nc2sc(CC)cc2c1=O -5.28%
C=CCn1c(SCC(=O)NC2CC2)nc2sc(CC)cc2c1=O 2.06%
CN(Cc1ccccc1)C(=O)COC(=O)/C=C/c1ccco1 7.88%
Cc1ccc(NC(=O)Cn2nc(C(=O)O)c3ccccc3c2=O)cc1S(=O)(=O)N1CCOCC1 5.1%
COc1ccc2c(C)cc3nncn3c2c1 5.43%
COc1ccc2c(C)cc3nnnn3c2c1 7.23%
Nc1ccn([C@@H]2O[C@H](COS(=O)(=O)O)[C@@H](O)[C@H]2O)c(=O)n1 9.68%
COc1cc(CNCc2cccc(OC)c2OC)cc(OC)c1 20.9%
COc1cccc(CNCc2cccc(Br)c2)c1OC 24.4%
COCC(C)NCc1cccc(C)c1 (configuration not stated) 5.01%
COc1cccc(CNCc2ccccn2)c1OC 8.4%
COc1ccccc1CNCc1ccc(OC)c(OC)c1OC 20.1%
COCC(C)NCc1cc(Br)ccc1OC (configuration not stated) 26.2%
N#CCCn1cc(C(=O)Nc2ccc(C(=O)O)cc2)c(-c2ccc([N+](=O)[O-])cc2)n1 5.44%
O=C(C(=O)c1ccc(O)cc1)c1ccccc1 3.36%
O=C1Cn2c(nc3ccccc32)-c2ccccc2N1 1.15%
CCCCc1ccc(S(=O)(=O)NCCCN2CCCC2=O)cc1 6.42%
Cc1ccc(Cn2c(CCNc3nc(-c4ccc(Cl)c([N+](=O)[O-])c4)cs3)nc3cc(Cl)c(Cl)cc32)cc1 7.46%
CC(C)(C)OC(=O)C[C@H]1C/C=C\C[C@@H](CC(=O)N[C@@H](CO)Cc2ccccc2)C(=O)NC[C@H](c2ccccc2)OC1=O 2.19%
Cc1cn(C2CC(OC(=O)C(C)C)C(CO)O2)c(=O)[nH]c1=O (configuration not stated) 6.43%
O=c1[nH]cn[nH]1 0.25%
CC(CCN(C)C)OC(=O)c1ccc(C(C)c2ccccc2)o1 (configuration not stated) 1.78%
Oc1c(Br)cc(Br)cc1C=Nc1ccc2c(c1)OCO2 15.4%
Brc1ccc2c(c1)OCCOCCOCCOCCOCCOCCO2 0.25%
Oc1c(Cl)cc(Cl)cc1C=Nc1ccc2c(c1)OCCO2 4.97%
Brc1ccc2c(c1)OCCOCCOCCOCCOCCO2 8.26%
O=S(=O)(c1ccc(SCc2cccc(Cl)c2)nc1)N1CCCC1 2.55%
CC(=O)c1cccc(OC(=O)C2=CC=CN3CCS(=O)(=O)N=C23)c1 7.32%
COc1ccc2c(c1)c1nc3ccccc3nc1n2Cc1ccc(OC)c(OC)c1 8.38%
COc1cccc(CN(C)C(=O)Nc2cccc(C(F)(F)F)c2)c1OC -4.29%
Brc1ccc(OCc2nnc3n2CCC3)cc1 5.52%
O=C(COc1cccnc1[N+](=O)[O-])N1CCc2ccccc21 0.83%
CCN(CC)c1ccc(-c2c(C#N)c(N)nc(OC)c2C#N)cc1 -1.06%
Cn1c(=Nc2ccccc2)sc2ccccc21 4.04%
COc1ccc(N=c2sc3ccccc3n2C)cc1 3.05%
CCC(=NOCc1ccccc1)C(=O)NNS(=O)(=O)c1ccc(C)cc1 0.04%
COc1ccc(/C=N/NC(=O)c2ccc(-c3ccccc3)cc2)cc1O 25.4%
COc1cc(C(=O)N/N=C/c2ccc(OC(=O)c3ccccc3)c(OC)c2)ccc1O 25.2%
O=C(N/N=C/c1cccc(O)c1)c1ccc(-n2cnnn2)cc1 1.77%
O=C(N/N=C/c1ccc(F)cc1)c1ccc(-n2cnnn2)cc1 -4.33%
COc1cc(C=NNc2nc3c([nH]2)c(=O)n(C)c(=O)n3C)ccc1O 12.7%
Nc1ccc(C(=O)N/N=C/c2cn(Cc3ccccc3)c3ccccc23)cc1 0.58%
COc1cc(/C=N/Nc2ccccc2C(F)(F)F)ccc1O 20.2%
COc1cc(C(=O)N/N=C/c2cn(Cc3cccc(F)c3)c3ccccc23)ccc1O 28.6%
CCn1c(CNC(=O)c2ccco2)nnc1SCC(=O)c1ccccc1 13.1%
CCN(CC)S(=O)(=O)c1cccc(NC(=O)C(=O)c2c(-c3ccccc3)cc3ccccn23)c1 9%
O=C(/C=C/c1ccc(Cl)cc1)N1CCN(Cc2ccccc2)CC1 10.8%
CC(Oc1ccc(Br)cc1)C(=O)Nc1ccc(S(=O)(=O)Nc2nccs2)cc1 (configuration not stated) 3.41%
COc1cc(C=NCc2ccccc2)ccc1O 15.5%
COc1ccc(/C=N/NC(=O)c2cc[n+]([O-])cc2)cc1 2.43%
COc1cc(/C=N/Nc2ccccc2)ccc1O 13%
COc1ccc(NS(=O)(=O)c2cccc(C(=O)N/N=C/c3ccc(O)cc3)c2)cc1 16.4%
Cn1c(N/N=C\c2cccc(O)c2)cc(=O)n(C)c1=O 11.6%
COc1ccc(/C=N/Nc2cc(=O)n(C)c(=O)n2C)cc1OC 1.57%
COc1ccc(/C=N/NC(=O)c2cc[n+]([O-])cc2)cc1OC 1.48%
COc1ccc(NS(=O)(=O)c2cccc(C(=O)NN=Cc3ccc(OC)c(O)c3)c2)cc1 22.5%
Cc1ccc(C(=O)N2CCN(S(=O)(=O)c3ccc(C)c([N+](=O)[O-])c3)C2)cc1 6.42%
